Source: PubChem (National Center for Advancing Translational Sciences (NCATS))
DT40 TDP1 CPT: qHTS for Inhibitors of human tyrosyl-DNA phosphodiesterase 1 (TDP1): qHTS in cells in presence of CPT; Potency, µM (series often up to 46.2 µM), inactives show at the highest dose activity change, negative = growth inhibition, hits mostly inhibitors; chicken DT40 Tdp1-/-;hTDP1 cells + 20 nM CPT, ATP luminescence, 48 h; AID 686979, 2013; actives 12% (n = 420,000); also: potency is read from the fitted curve at half-maximal effect; nearly all actives have a fitted effect of over 55% in size
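Chicken DT40 Tdp1-/- cells complemented with human TDP1, 400 cells/well, exposed to compounds plus 20 nM camptothecin for at least 48 h at 37 C; viability read as ATP content by CellTiter-Glo luminescence.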
RORg inh: qHTS for inhibitors of ROR gamma transcriptional activity | Nuclear receptor ROR-gamma (Mus musculus), P51450 | Drosophila S2 Gal4-RORgamma UAS-luciferase reporter, 20 h | Potency, µM (highest dose often 53.6 µM), without a hit: at the top dose activity change, negative = inhibition, hits mostly inhibitors | actives 5.4% (n = 310,000); also: potency is read from the fitted curve at half-maximal effect; nearly all actives have a fitted effect of over 60% in size
Target sequence (P51450 whole entry, looked up, the tested form may be a part): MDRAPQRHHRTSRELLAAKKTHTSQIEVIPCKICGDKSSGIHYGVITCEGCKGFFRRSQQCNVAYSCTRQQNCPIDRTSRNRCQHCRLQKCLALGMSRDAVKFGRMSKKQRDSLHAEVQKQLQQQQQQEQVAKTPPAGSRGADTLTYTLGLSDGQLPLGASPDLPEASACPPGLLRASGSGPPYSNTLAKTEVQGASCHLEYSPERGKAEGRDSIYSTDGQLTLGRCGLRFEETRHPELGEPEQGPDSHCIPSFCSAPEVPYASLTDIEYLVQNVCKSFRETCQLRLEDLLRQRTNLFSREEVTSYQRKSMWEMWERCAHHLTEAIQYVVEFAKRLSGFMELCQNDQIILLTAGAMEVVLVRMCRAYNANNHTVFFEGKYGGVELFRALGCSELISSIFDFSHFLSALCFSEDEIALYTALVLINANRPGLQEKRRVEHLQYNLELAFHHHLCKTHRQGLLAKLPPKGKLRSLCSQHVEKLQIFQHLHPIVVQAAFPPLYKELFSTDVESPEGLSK
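Stably transfected Drosophila Schneider cells are the test system, with ROR gamma fused to Gal4 and luciferase under UAS control; luminescence is read after 20 hr of 700 uM copper sulfate induction at ambient temperature.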
ELG1 DNA repair: qHTS screen for small molecules that inhibit ELG1-dependent DNA repair in human embryonic kidney (HEK293T) cells expressing luciferase-tagged ELG1 | AID 504467, 2011 | Potency, µM (doses to about 46.1 µM), inactives show at the top dose activity change, negative = inhibition, hits mostly inhibitors | actives 2.3% (n = 330,000) | HEK293T ELG1-luciferase reporter, luminescence, 16 h; DNA damage induced by 5-fluorouridine; also: potency is read from the fitted curve at half-maximal effect; nearly all actives have a fitted effect of over 55% in size
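HEK293T cells expressing luciferase-tagged ELG1 (2,000/well) received 5-Fluorouridine plus compound or DMSO for 16 hr at 37 °C. Luciferase was read by ONE-Glo luminescence after 30 min at room temperature.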
IL1B secr inh: qHTS for Inhibitors of Inflammasome Signaling: IL-1-beta AlphaLISA Primary Screen; THP-1 LPS/ATP IL-1B secretion, AlphaLISA, 16 h; hits give low values; activity change, % at 57.5 µM; actives 4.7% (n = 360,000); AID 743279, 2014; in the data active = activity change below about -50%; inconclusive = mostly about -30% to -49%
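THP-1 cells pretreated 1 hr with compounds (up to 57.5 uM final), then stimulated with LPS (250 ng/mL final) plus ATP (1.25 mM final); secreted IL-1B measured by AlphaLISA after 16 hr, decreased signal indicating inhibition.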
TDP1 cell noCPT: qHTS for Inhibitors of human tyrosyl-DNA phosphodiesterase 1 (TDP1): qHTS in cells in absence of CPT; DT40 Tdp1-/- hTDP1 cells, no CPT, ATP luminescence, 48 h; Potency, µM (series often up to 46.2 µM), without a hit: top-dose activity change, negative = growth inhibition, hits mostly inhibitors; actives 15% (n = 420,000); AID 686978, 2013; also: potency is read from the fitted curve at half-maximal effect; nearly all actives have a fitted effect of over 55% in size
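Cells were dispensed at 400 per well, compounds added by pin tool, plates incubated ≥48 hr at 37 °C, then CellTiter-Glo added for 30 min at room temperature before luminescence reading. Line: DT40 Tdp1-/- complemented with hTDP1; camptothecin omitted.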
Gal4-VP16 FLuc: VP16 counterscreen qHTS for inhibitors of ROR gamma transcriptional activity; Drosophila S2 Gal4-VP16 UAS-luciferase, luminescence, 20 h; Potency, µM (titrated, usually from 53.6 µM), for the others: at the top dose activity, negative = inhibition, actives largely listed as inhibitors; actives 3.5% (n = 310,000); AID 2546, 2010;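 also: Gal4-VP16 expression switched on by copper sulfate through the metallothionein promoter; potency is read from the fitted curve at half-maximal effect; nearly all actives have a fitted effect of over 50% in size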
The depositor's hits bear a star; i = inactive; u = inconclusive; x = no result shown; [ ] = remark or other dose. Sampled rows, rich in hits. Any-hit rate of the full collection: about 21%. Unless noted, calls follow the shape of the dose curve; as a rule, active = well fitted curve in the direction sought with a large enough effect; inconclusive = small, poorly fitted or top-dose-only effect, or another doubt; inactive = no such curve, though single readings can be large; an effect the other way counts as inactive or inconclusive. % is scaled to controls: 0 for no effect and ±100 for the full control effect.

SMILES	DT40 TDP1 CPT	RORg inh	ELG1 DNA repair	IL1B secr inh	TDP1 cell noCPT	Gal4-VP16 FLuc
CCOC(=O)c1c(N)nn(C(=O)C(C)C)c1-c1ccccc1	u	8%	-15%	-8	13µM*	-19%
O=C(CN1CCN(Cc2ccccc2)CC1)N1CCCCCC1	9%	-25%	10%	24	-1%	8%
COc1cccc(CNc2nc3cc(-c4ccccc4C)sc3c(=O)n2C)c1OC	15µM*	x	x	u	23µM*	x
S=c1[nH]nc(Cn2cnc3ccccc32)n1-c1ccccc1Cl	3%	18%	13%	50	0%	-6%
CC(C)C[C@H]1CN=C(Nc2ccccc2)N1CCCC1CCCCC1	u	18%	-2%	-63*	18µM*	-5%
Cn1cc(-c2nc3cnc(Oc4ccccc4)nc3n(C3CC3)c2=O)c2ccccc21	0%	1%	x	x	16%	1%
CCCCN(CC)CCNC(=O)c1c(C)oc2ncnc(N3CCOCC3)c12	-7%	x	x	x	-5%	x
CCCCN(CC)Cc1ccc(CNC(=S)Nc2cccc(F)c2)o1	u	1%	u	-16	23µM*	u
COC(=O)[C@@H](NC(=O)O[C@@H]1C(=O)c2cc(Br)ccc2O[C@H]1c1ccc2c(c1)OCO2)C(C)C	x	21%	x	x	x	4%
COc1ccc(/C=C2\Oc3cc(OC(=O)N4CCOCC4)ccc3C2=O)cc1	18µM*	u	u	-1	13µM*	-3%
C=C(C)CNC(=S)N/N=C(\C)c1ccc(Cl)s1	u	0.89µM*	-17%	18	16µM*	2.8µM*
N#Cc1cccc(CS(=O)(=O)c2ccccc2)c1	x	10%	x	x	x	-14%
CCN(C(=O)CSc1nnc(-c2ccccc2OC)n1N)c1c(N)n(Cc2ccccc2)c(=O)[nH]c1=O	3%	x	x	1	4%	x
CCNc1ncc2nc(C)c(=O)n(Cc3ccc(F)cc3)c2n1	1%	-23%	x	x	-5%	3%
CN(C)CC(C(=O)c1ccccc1)c1ccccc1 (stereo not drawn)	1.2µM*	7.1µM*	16µM*	-101*	1.5µM*	7.1µM*
COc1ccc(-c2noc(-c3ccc(N4CCCC4)c([N+](=O)[O-])c3)n2)cc1	-21%	x	x	x	-22%	x
Cc1ccc(S(=O)(=O)N2CCOC23CCN(S(=O)(=O)c2c(C)cc(C)cc2C)CC3)cc1	18µM*	x	u	-19	u	x
COc1ccc(NS(=O)(=O)c2ccc(N3CCCCC3)c(N)c2)cc1	2.6µM*	x	24%	-5	1.3µM*	x
O=C(CC(=O)c1c(F)cccc1Cl)c1ccccc1O	u	20µM*	u	7	12µM*	11µM*
CCc1cnc2c(c1SCC(=O)Nc1ccc(Cl)cc1)c(=O)n(C)c(=O)n2C	-13%	x	x	x	-5%	x
COCCNC(=O)CCc1c(C)nc2c(c(C)nn2-c2ccc(C)cc2)c1C	u	8%	1%	-3	18µM*	-3%
COc1ccc(C(=O)NC2CCCc3c2cnn3-c2ccc(C)c(C)c2)c(OC)c1OC (stereo not drawn)	u	u	18µM*	43	u	-26%
COc1ccc(CCN2C(=O)CSC2c2cccc([N+](=O)[O-])c2)cc1OC (stereo not drawn)	u	18%	-23%	-1	u	3%
CC(C)(C)C(=O)OCCNc1nc(-c2ccccc2)nc2ccccc12	u	u	u	-54*	21µM*	-11%
CCOC(=O)c1ccc(NC(=O)CCC(=O)N2Cc3ccccc3Oc3ncccc32)cc1	16µM*	x	x	x	21µM*	x
SMILES	DT40 TDP1 CPT	RORg inh	ELG1 DNA repair	IL1B secr inh	TDP1 cell noCPT	Gal4-VP16 FLuc
COc1cc(OC)c(NC(=O)NCc2ccc3c(c2)CCN3C(=O)c2ccccc2)cc1Cl	u	x	x	x	-21%	x
N=C1/C(=C/c2cccn2-c2ccc([N+](=O)[O-])cc2)C(=O)N=C2SC=CN12	-21%	8%	10%	0	u	-12%
Oc1ccc(N=Cc2cc(Br)c(N3CCOCC3)o2)cc1	u	-20%	-11%	0	21µM*	u
O=C(Nc1cccc(C(F)(F)F)c1)C1CCN(S(=O)(=O)c2ccc(N3CCCC3=O)cc2)CC1	2.6µM*	u	-25%	-19	2.1µM*	13µM*
Nc1c(C(=O)Nc2ccccc2)sc2nc3c(c(-c4ccco4)c12)CCC3	8.2µM*	32%	u	-25	9.2µM*	-1%
C/C(NCCc1ccccc1)=C1/CCOC1=O	-3%	x	x	18	-14%	x
O=C(NC1CCCCC1)c1cccc2c1C(=O)c1ccc(N3CCC(Cc4ccccc4)CC3)cc1S2(=O)=O	u	x	9%	-10	-26%	x
COc1cccc(/C=N/Nc2nnc(C)n2N)c1O	u	2.2µM*	-3%	7	21µM*	3.2µM*
O=C(CN1C(=O)NC2(CCCCC2)C1=O)NCCCSc1ccccc1	-1%	x	2%	14	-3%	x
O=C(Nc1cccc(-c2nc3ccccc3o2)c1)c1ccc(-c2ccc(Br)cc2)o1	u	x	x	x	10µM*	x
Cc1ccc(S(=O)(=O)c2nnn3c2nc(NC(C)C)c2sccc23)cc1	-11%	x	x	x	-19%	x
COc1cc(-c2nnc(COc3ccc4cc(Br)ccc4c3)o2)cc(OC)c1OC	23µM*	7%	5%	57	21µM*	-6%
O=C1NC[C@H](c2ccccc2)N(CCc2cccc3ccccc23)C1=O	u	-1%	-5%	4	-86%	-2%
O=C(O)CN1CCCC1=Nc1ccccc1	-27%	2%	0%	28	4%	3%
COc1ccc(-c2nnc(SCC(=O)Nc3ccc(F)cc3)s2)cc1	5%	x	x	x	-18%	x
